According to PubChem BioAssay (NCI):
This is part of a sample that, as a whole, favours compounds with a hit. Of some 79,000 tested, about 15% had one in any assay. A number with no mark means an inactive call. Calls of active or inactive are those of the source. Rule as the data show it: active = growth inhibition above about 70%; inactive = the rest.

How the values were obtained:
[1] = NCI Yeast Anticancer Drug Screen. Data for the wt1 strain (AID 149);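 also: 0% = growth of vehicle-treated wt1 cultures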; conditions: S. cerevisiae wt1 strain (SPY 50644) growth inhibition, active compounds read high
Outline: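 Readout: yeast growth inhibition, normalised to vehicle controls, in the wt1 strain exposed to test compounds.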

[2] = NCI Yeast Anticancer Drug Screen. Data for the rad50EPP+ strain (AID 151);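 also: 0% = growth of vehicle-treated control cultures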; conditions: S. cerevisiae rad50 mutant strain, active compounds read high
Outline: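 Strain rad50EPP+; compound exposure; % growth inhibition vs vehicle.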

[3] = NCI Yeast Anticancer Drug Screen. Data for the mgt1 strain (AID 153); conditions: S. cerevisiae mgt1 mutant growth inhibition, active compounds read high
Outline: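 Read-out: yeast growth inhibition vs vehicle control. Strain mgt1, drawn from a panel altered in DNA damage repair or cell cycle control.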

[4] = NCI Yeast Anticancer Drug Screen. Data for the rad50 strain (AID 155);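 also: 0% = growth of vehicle-only cultures of the same strain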; conditions: S. cerevisiae rad50 strain growth inhibition, active compounds read high
Outline: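 Compounds were tested on a yeast strain with an engineered DNA damage repair alteration; the reported value is growth inhibition normalised to vehicle treatment.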

[5] = NCI Yeast Anticancer Drug Screen. Data for the mec2-1 strain (AID 157); conditions: S. cerevisiae mec2-1 strain, active compounds read high
Outline: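 Cells of the genetically defined mec2-1 yeast strain are incubated with test compound. Inhibition of growth is calculated against vehicle-treated controls.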

[6] = NCI Yeast Anticancer Drug Screen. Data for the rad14 strain (AID 159);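 also: 0% = growth of vehicle-treated control cultures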; conditions: S. cerevisiae rad14 strain growth inhibition, active compounds read high
Outline: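 Compound-treated yeast with a defined DNA-repair lesion; growth inhibition normalised to vehicle-treated cultures.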

[7] = NCI Yeast Anticancer Drug Screen. Data for the sgs1 mgt1 strain (AID 161);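 also: 0% = growth of cultures given vehicle only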; conditions: S. cerevisiae sgs1 mgt1 strain, active compounds read high
Outline: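 Read-out: growth inhibition vs vehicle controls. Cells: mutant yeast strain deficient in DNA damage repair.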

[8] = NCI Yeast Anticancer Drug Screen. Data for the cln2 rad14 strain (AID 165);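 also: 0% = growth equal to vehicle treated cultures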; conditions: S. cerevisiae cln2 rad14 strain, active compounds read high
Outline: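 The screen exposed genetically defined yeast (cln2 rad14) to test compounds and scored growth inhibition relative to vehicle-treated controls.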

[9] = NCI Yeast Anticancer Drug Screen. Data for the bub3 strain (AID 167); conditions: S. cerevisiae bub3 mutant strain, active compounds read high
Outline: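 Growth of a checkpoint-deficient yeast mutant is measured after compound exposure. Values represent inhibition relative to vehicle.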

[10] = NCI Yeast Anticancer Drug Screen. Data for the wt2 strain (AID 169);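 also: 0% = growth of vehicle-treated yeast cultures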; conditions: S. cerevisiae wt2 strain growth inhibition, active compounds read high
Outline: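 Steps: yeast strain treated with compound; growth recorded; inhibition calculated relative to cultures given vehicle alone.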

[11] = NCI Yeast Anticancer Drug Screen. Data for the mlh1 strain (AID 171);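 also: 0% = growth of vehicle-treated control cultures of the same strain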; conditions: S. cerevisiae mlh1 strain growth inhibition, active compounds read high
Outline: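 Yeast screen: mutant strain plus compound, growth scored against vehicle control wells.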

[12] = NCI Yeast Anticancer Drug Screen. Data for the sgs1 strain (AID 173);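 also: 0% = growth of vehicle-only control cultures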; conditions: S. cerevisiae sgs1 mutant, active compounds read high
Outline: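 Inhibition of yeast growth served as the measure. The mutant strain was treated with each compound, and growth was normalised to cultures receiving vehicle alone.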

[13] = NCI Yeast Anticancer Drug Screen. Data for the mlh1 rad18 strain (AID 175); conditions: S. cerevisiae mlh1 rad18 strain growth inhibition, active compounds read high
Outline: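 Compound-treated yeast growth, normalised to vehicle controls. Strain bears defined DNA repair mutations.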

[14] = NCI Yeast Anticancer Drug Screen. Data for the rad18 strain (AID 177); conditions: S. cerevisiae rad18 mutant growth inhibition, active compounds read high
Outline: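 Inhibition values reflect reduced yeast growth compared with vehicle-treated controls, using a strain engineered with a DNA damage repair defect.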

[15] = at 5.0 µM (retest, dose inferred, filed as 0.5)
[16] = at 50.0 µM (retest, dose inferred, filed as 5.0)

O=C(O)NCC1CCCCC1 (tested in a mixture with another compound)
growth inhibition ([1]; at 1.2 µM): -1%
growth inhibition ([1]; at 3.7 µM): -4%
growth inhibition ([1]; at 11.0 µM): -4%
growth inhibition ([1]; at 33.0 µM): -5%
growth inhibition ([1]; at 100.0 µM): -4%
growth inhibition ([2]; at 1.2 µM): 0%
growth inhibition ([2]; at 3.7 µM): -4%
growth inhibition ([2]; at 11.0 µM): -3%
growth inhibition ([2]; at 33.0 µM): 7%
growth inhibition ([2]; at 100.0 µM): 4%
growth inhibition ([3]; at 1.2 µM): -2%
growth inhibition ([3]; at 3.7 µM): -4%
growth inhibition ([3]; at 11.0 µM): -4%
growth inhibition ([3]; at 33.0 µM): -4%
growth inhibition ([3]; at 100.0 µM): 16%
growth inhibition ([4]; at 1.2 µM): 2%
growth inhibition ([4]; at 3.7 µM): -3%
growth inhibition [4, 15]: 1%
growth inhibition ([4]; at 11.0 µM): -6%
growth inhibition ([4]; at 33.0 µM): 7%
growth inhibition [4, 16]: 38%
growth inhibition ([4]; at 50.0 µM): -12.8%
growth inhibition ([4]; at 100.0 µM): 83% (active)
growth inhibition ([5]; at 1.2 µM): -3%
growth inhibition ([5]; at 3.7 µM): -1%
growth inhibition [5, 15]: -15%
growth inhibition ([5]; at 11.0 µM): -4%
growth inhibition ([5]; at 33.0 µM): -5%
growth inhibition [5, 16]: 19%
growth inhibition ([5]; at 50.0 µM): 8.35%
growth inhibition ([5]; at 100.0 µM): 22%
growth inhibition ([6]; at 1.2 µM): 0%
growth inhibition ([6]; at 3.7 µM): -6%
growth inhibition ([6]; at 11.0 µM): -5%
growth inhibition ([6]; at 33.0 µM): -1%
growth inhibition ([6]; at 100.0 µM): 61%
growth inhibition [7, 15]: -2%
growth inhibition [7, 16]: 39%
growth inhibition ([7]; at 50.0 µM): -35.7%
growth inhibition [8, 15]: -4%
growth inhibition [8, 16]: 11%
growth inhibition ([8]; at 50.0 µM): 33%
growth inhibition ([9]; at 1.2 µM): -4%
growth inhibition ([9]; at 3.7 µM): -4%
growth inhibition [9, 15]: -5%
growth inhibition ([9]; at 11.0 µM): -7%
growth inhibition ([9]; at 33.0 µM): -2%
growth inhibition [9, 16]: 10%
growth inhibition ([9]; at 50.0 µM): 0.5%
growth inhibition ([9]; at 100.0 µM): 58%
growth inhibition ([10]; at 1.2 µM): -2%
growth inhibition ([10]; at 3.7 µM): 2%
growth inhibition ([10]; at 11.0 µM): -5%
growth inhibition ([10]; at 33.0 µM): -4%
growth inhibition ([10]; at 100.0 µM): 37%
growth inhibition ([11]; at 1.2 µM): -2%
growth inhibition ([11]; at 3.7 µM): -6%
growth inhibition ([11]; at 11.0 µM): -7%
growth inhibition ([11]; at 33.0 µM): -3%
growth inhibition ([11]; at 100.0 µM): 32%
growth inhibition ([12]; at 1.2 µM): -4%
growth inhibition ([12]; at 3.7 µM): 6%
growth inhibition ([12]; at 11.0 µM): -23%
growth inhibition ([12]; at 33.0 µM): -5%
growth inhibition ([12]; at 100.0 µM): 75% (active)
growth inhibition [13, 15]: 0%
growth inhibition [13, 16]: 34%
growth inhibition ([13]; at 50.0 µM): 6.1%
growth inhibition ([14]; at 1.2 µM): 0%
growth inhibition ([14]; at 3.7 µM): -1%
growth inhibition ([14]; at 11.0 µM): -5%
growth inhibition ([14]; at 33.0 µM): 2%
growth inhibition ([14]; at 100.0 µM): 45%
